The source made the active and inactive calls. The calls were made as follows: active = hit-call score of the fitted dose curve at least 0.9, where 1 is the maximum; inactive = score below 0.9.
Read-out: adenosine kinase (ADK) gene, ADK (gene 132)
Experiment: LTEA_HepaRG_ADK: Life Technologies and Expression Analysis (LTEA) Assay for adenosine kinase (ADK) gene using HepaRG (AID 2283471)
Conditions: mRNA level, 48 h; actives raise or lower the signal
Procedure: LTEA_HepaRG is a cell based, multiplexed-readout assay that uses HepaRG, a human liver cell line, with measurements taken at 48 hours after chemical dosing on a 96-well plate.LTEA_HepaRG_ADK is one of 102 assay component(s) measured in the LTEA HepaRG cell culture assay. It is a marker of Steatosis.Data from the assay component LTEA_HepaRG_ADK was analyzed into 1 endpoint. This assay endpoint, LTEA_HepaRG_ADK, was analyzed with bidirectional fitting relative to DMSO as the negative control and baseline of activity. Using a type of inducible reporter, measures of mRNA induction for gain or loss-of-signal activity can be used to understand regulation of transcription factor activity. To generalize the intended target to other relatable targets, this assay endpoint is annotated to the kinase intended target family, where the subfamily is steatosis.
A total of 1060 chemcials from the ToxCast library were tested in eight-point concentration-response experiments. Cell culture and cytotoxicity assays were conducted at Thermo Fisher Scientific's Custom Services facility (Madison, WI). A single lot of human HepaRG cells (Thermo Fisher Scientific, Frederick, MD) was used for the cell culture experiments. 96-well format collagen type I coated plates of human HepaRG cells were prepared using established methods. Briefly, cryopreserved HepaRG cells were thawed, plated at a density of approximately 100,000 cells/well in HepaRG Thaw, Plate, and General Purpose media (HPRG770, Thermo Fisher Scientific), and incubated for 48 hours. 0.5% DMSO was selected as vehicle control to balance the requisite need of DMSO in HepaRG cultures to maintain differentiation (for example, baseline metabolism, proportions of hepatocytes vs. cholangiocytes), while enabling further hepatic receptor pathway activation (for example, PXR and CAR) in response to chemical exposure. 48 hours after plating, the culture medium was replaced with HepaRG Serum-Free Incudtion Media. Cells were exposed to each test chemical in duplicate and maintained in CO2 incubators for another 48 hours. Chemical plates were thawed to room temperature and 200x concentrations of treatment groups were prepared. 8-point conentration-reponse curves were made with the highest exposure at 100 uM, followed by half-log dilutions, all in 0.5% DMSO. Each test plate contained variouse controls, induction positive controls (1mM phenobarbital), cytotoxicity positive controls ([…] aflatoxin B1), vehicle controls (0.5% DMSO), and total lysis controls (0.5% DMSO). Cell morphology images were taken using an Essen IncuCyte FLR automated microscope, with six 96-well plates imaged in about 24 minutes. Images were captured and exported and JPEG files. Spent culture media was transfered to black-well plates for the LDH assay, and remaining media was sorted at -80 C for later use. Cells were treated with RLT buffer and frozen until shipped for gene expression analysis. Total RNA was isolated from the cell suspension in 75 uL of Buffer RLT (Qiagen, Germantown, MD 20874) by Quintiles/Expression Analysis (Durham, NC) using a custom isolation procedure. Total RNA from each plate well was transferred to a preamplification plate. Fluidigm's 96.96 Dynamic ArrayTM (Fluidigm, Amsterdam, the Netherlands) technology was used for gene expression analyses by quantitative reverse transcription polymerase chain reaction (qRT-PCR, performed by Quintiles/Expression Analysis, Durham, NC)89. Standard TaqManTM Assays (Applied Biosystems/ThermoFisher Scientific, Foster City, CA) were used to assess the expression of 93 genes selected based on their selectivity and sensitivity to important hepatic receptors known to be modulated by environmental chemicals; importance in human hepatocyte functionality; and hepatotoxicity. […]

| Compound | outcome | AC50 |
| --- | --- | --- |
| Cn1cnc2c1c(=O)[nH]c(=O)n2C | inactive | – |
| CC(=O)S[C@H](C(=O)N[C@H]1Cc2ccccc2[C@H]2CCC[C@@H](C(=O)O)N2C1=O)C(C)C | inactive | – |
| O=C(Oc1ccccc1)c1cccc(C(=O)Oc2ccccc2)c1 | inactive | – |
| NCCOCCOCCN | inactive | – |
| CC(=O)OCC(COC(C)=O)OC(C)=O | inactive | – |
| Nc1nc(Cl)nc2c1ncn2[C@H]1C[C@H](O)[C@@H](CO)O1 | – | 1.05 µM (active) |
| CC(=O)CC(c1ccccc1)c1c(O)c2ccccc2oc1=O (stereo not given) | inactive | – |
| CC(C)OC(=O)C(C)(C)Oc1ccc(C(=O)c2ccc(Cl)cc2)cc1 | inactive | – |
| CC(C)c1cccc(C(C)C)c1 | inactive | – |
| C/C=C/c1ccc(OC)cc1 | inactive | – |
| O=C(O)c1cccnc1 | inactive | – |
| Oc1ccc(O)cc1 | inactive | – |
| CN(C)C(=O)NC1(c2ccccc2)CCN(CCC[C@]2(c3ccc(Cl)c(Cl)c3)CCCN(C(=O)c3ccccc3)C2)CC1 | – | 12.5 µM (active) |
| CCCCC(CC)COP(=O)(OCC(CC)CCCC)OCC(CC)CCCC (stereo not given) | inactive | – |
| O=C(O)c1[nH]n(-c2ccc(S(=O)(=O)O)cc2)c(=O)c1N=Nc1ccc(S(=O)(=O)O)cc1 | inactive | – |
| CCc1nc(N)nc(N)c1-c1ccc(Cl)cc1 | inactive | – |
| NC1CCCCC1 | inactive | – |
| O=C(NS(=O)(=O)/C=C/c1cccs1)c1ccc(F)cc1Br | inactive | – |
| COC(=O)CCC(=O)OC | inactive | – |
| CC(C)(O)c1ccc(CNC(=O)c2cccnc2Oc2ccc(F)cc2)cc1 | inactive | – |

| Compound | outcome | AC50 |
| --- | --- | --- |
| CCN(CC)CCOc1ccc(C(=C(Cl)c2ccccc2)c2ccccc2)cc1 | inactive | – |
| Cc1occc(=O)c1O | inactive | – |
| O=C1O[C@H]([C@H](O)CO)C(O)=C1O | inactive | – |
| CC1(C)C(=O)NC(=O)N1CO | inactive | – |
| NC=O | inactive | – |
| O=C1OC(c2ccc(O)cc2)(c2ccc(O)cc2)c2ccccc21 | inactive | – |
| O=C(O)CC(O)(CC(=O)O)C(=O)O | inactive | – |
| COc1ccc(OC(F)(F)F)cc1CN[C@H]1CCCN[C@H]1c1ccccc1 | – | 79.3 µM (active) |
| CCCCCCCCCCCCCCOS(=O)(=O)O | inactive | – |
| S=c1[nH]c2ccccc2s1 | inactive | – |
| CCCCOC(=O)CCCCC(=O)OCCCC | inactive | – |
| Cc1cn([C@H]2C=C[C@@H](CO)O2)c(=O)[nH]c1=O | inactive | – |
| C=CCCCCCCCCCCCC | inactive | – |
| CC(=O)OC1CC(C)OC(C)O1 (stereo not given) | inactive | – |
| CC(=O)[C@@]1(O)CC[C@H]2[C@@H]3CCC4=CC(=O)CC[C@]4(C)[C@H]3CC[C@@]21C | inactive | – |
| CCCCCCC(CCCCCCCCCCC(=O)OCC(COC(C)=O)OC(C)=O)OC(C)=O (stereo not given) | inactive | – |
| O=[Si]=O | inactive | – |
| Cc1cc(Cc2ccc(N)c(C)c2)ccc1N | inactive | – |
| CCCCC(CC)CO (stereo not given) | inactive | – |
| CCCC(=O)O | inactive | – |

Reference: PubChem BioAssay (EPA / NIEHS)
